About 13,000 (3.2%) of roughly 400,000 compounds were called active. About 18% were inconclusive and are not listed. The call rests on the fitted dose curve; in most records, active means well fitted cell-killing curve with a large enough effect; inconclusive means small, poorly fitted or top-dose-only effect, or effect the other way; inactive means flat fitted curve, though single readings scatter. Shown is part of a subset that was picked to be rich in actives.
Assay: qHTS assay for MDR1-selective chemotherapeutics: Primary screen using the drug-selected MDR subline cells KB-V1; further: nearly all actives have a fitted effect of over 60% in size
Settings: KB-V1 MDR cells viability, CellTiter-Glo, 72 h; series mostly up to 46.1 µM; activity change, negative = cytotoxicity: at the top concentration
How it was run: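 KB-V1 MDR subline cells in DMEM (phenol-red free, 10% FBS) exposed to compounds in qHTS concentration series for 72 h at 37 degrees C. Viability read by CellTiter-Glo luminescence; concentration-effect curves fitted after normalization and correction.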
On the % scale 0 is the no-effect control and ±100 the full control effect; potency means the concentration at half of the fitted maximal effect.

SMILES	activity change, negative = cytotoxicity	Potency
CC1(C(=O)NCc2ccc3c(c2)OCO3)CCN1C(=O)Cc1cccc2ccccc12 (configuration not stated)	2.6% (inactive)	
COc1ccc(Br)cc1CN(C)CC(=O)Nc1cc(Cl)cc(Cl)c1		7.31 µM (active)
C[C@@H]1CN([C@H](C)CO)C(=O)c2cc(Br)cnc2O[C@@H]1CN(C)Cc1cncnc1	-10.7% (inactive)	
NC(Cc1ccc(F)cc1)c1csc(Nc2nncc3ccccc23)n1 (configuration not stated)	2.75% (inactive)	
COc1ccc(C(=O)COC(=O)c2c(C)noc2C)cc1Cl	3.29% (inactive)	
CCOc1ccc2[nH]c(=S)sc2c1	-0.715% (inactive)	
CC(C)OCCCn1c(SCC(=O)c2ccccc2)nc2c(sc3ccccc32)c1=O	-4.17% (inactive)	
CC(C)(C)c1ccc(C(=O)NCc2ccco2)cc1	0% (inactive)	
COc1cccc(CNC(=O)CN2C(=O)NC(Cc3ccccc3)(c3ccccc3)C2=O)c1 (configuration not stated)	-1.58% (inactive)	
O=C(OCc1cc2ccccc2[nH]c1=O)c1cccnc1	-6.92% (inactive)	
CCOC(=O)N1CCN(C(=O)c2ccc(S(=O)(=O)Nc3cccc(C(F)(F)F)c3)cc2)CC1	-0.0688% (inactive)	
COc1ccc(N(C)S(=O)(=O)c2ccc3c(c2)CC(C)N3C(=O)C2CC2)c(OC)c1 (configuration not stated)		8.2 µM (active)
Nc1ncnc2nnsc12	-6.07% (inactive)	
CCC(C)NCCOCCOc1ccc(Br)cc1C (configuration not stated)		20.6 µM (active)
CSC1=NN(c2ccccc2)CN(c2ccccc2)N1C	-10.4% (inactive)	
O=C1CCC(C(=O)OCC(=O)Nc2ccc(OC(F)F)cc2)=NN1	27.2% (inactive)	
COc1ccc(C(=O)ON=C2c3ccccc3-c3ccccc32)cc1OC	-13.7% (inactive)	
Cc1cc(C(=O)NNC(=O)c2ccccc2O)c(C)o1	-8.82% (inactive)	
O=C(c1ccc(S(=O)(=O)N2CCCC2)cc1)N1CCN(c2ccccc2F)CC1	-7.58% (inactive)	
O=C(CSc1ccc(-c2ccco2)nn1)NCc1ccc2c(c1)OCO2	-23.5% (inactive)	
COc1ccc(CCCNC(=O)C2Cc3c(-c4cccc(C(N)=O)c4)ccnc3O2)cc1 (configuration not stated)	-6.13% (inactive)	

SMILES	activity change, negative = cytotoxicity	Potency
OCCc1ccc(NCCc2ccco2)cc1	20.5% (inactive)	
CC(C)CCNC(=O)CN(C(=O)Cn1nnc(-c2ccc(F)cc2)n1)C1CCCC1		10.3 µM (active)
O=C(NCc1nnnn1-c1ccc(Cl)cc1)c1ccc2c(c1)OCO2	-9.69% (inactive)	
CCOc1ccccc1NC(=O)Cc1cccs1	-27.2% (inactive)	
Cc1ccc(Cc2nc3ccccc3nc2SCC(=O)Nc2cccc(C(F)(F)F)c2)cc1	0% (inactive)	
CC(=O)c1ccccc1NC(=O)COC(=O)C1COc2ccccc2O1 (configuration not stated)	10.8% (inactive)	
Cc1cc(C(=O)CSc2nc(N)cc(=O)[nH]2)c(C)n1CCc1ccc(Cl)cc1	3.44% (inactive)	
COc1ccc(N=Cc2c(O)[nH]c3ccccc23)cc1OC		6.51 µM (active)
O=C(NCc1ccco1)c1cc2sccc2n1Cc1ccc(F)cc1		16.4 µM (active)
Cc1nnc(NC(=O)CSc2nc(C3CCCCC3)nc3ccccc23)s1	-17.9% (inactive)	
CNC(=O)c1sc(Nc2ccc(OCc3ccccc3)cc2)nc1C		8.2 µM (active)
Cn1cccc1Cc1nnc(SCC(=O)NCCc2ccccc2)n1-c1ccc(F)cc1	-0.962% (inactive)	
Cc1cc2c(cc1C)N1C(=O)c3cc4ccccc4cc3NC(=O)C1C(=O)N2 (configuration not stated)	18.4% (inactive)	
Cc1ccc(C)n1NC(=O)c1ccc([N+](=O)[O-])cc1	8.09% (inactive)	
Cc1ccc(NC(=O)Nc2cccnc2)cc1	-4.27% (inactive)	
CC1(C)C=Cc2c(ccc(C(=O)/C=C/c3ccccc3)c2O)O1	0% (inactive)	
O=C(COC(=O)c1ccc(S(=O)(=O)N2CCCCCC2)cc1)Nc1ccccc1C(F)(F)F	22.5% (inactive)	
CC(C)c1ccc(NC(=O)c2ccc(Cn3nc(N4CCN(c5ccccc5)CC4)ccc3=O)o2)cc1	-11.2% (inactive)	
N=c1c2c3c(sc2ncn1N)CCCCC3	9.63% (inactive)	
CCOC(=O)Nc1ccc(NC(=O)OCC)cc1	0.438% (inactive)	
COCCCn1c(=O)/c(=C/c2ccccc2OC(C)C)s/c1=C(\C#N)C(=O)Nc1ccc(C(=O)O)cc1	-5.04% (inactive)	

SMILES	activity change, negative = cytotoxicity	Potency
COCCn1cnnc1SCC(=O)Nc1cccc(S(=O)(=O)N2CCCCC2)c1	-21.2% (inactive)	
O=C(NC1CCCCCC1)C1CCN(C(=O)c2ccc(Cl)cc2)CC1		14.6 µM (active)
CCOC(=O)C1=C(c2ccccc2)Nc2ncnn2C1c1ccc(Cl)cc1 (configuration not stated)	-0.799% (inactive)	
Cc1ccc(C(O)P(=O)(OC(C)C)c2ccc(N(C)C)cc2)cc1 (configuration not stated)	-1.44% (inactive)	
CC(C)COP(=O)(c1ccc(N(C)C)cc1)C(Nc1ccccc1)c1cccnc1 (configuration not stated)		23.1 µM (active)
COc1cc(C=NC2CCCCC2)ccc1O		inactive
Cc1ccc(C)c(N2CCN(C(=O)CCCCCn3c(=S)[nH]c4ccc(N5CCOCC5)cc4c3=O)CC2)c1	-24.5% (inactive)	
CC(=O)c1ccc(NC(=O)CSc2nc(-c3ccccc3F)nc3c2c(=O)n(C)c(=O)n3C)cc1	27.3% (inactive)	
O=C(NCc1ccccn1)C1CCN(S(=O)(=O)c2ccc(Br)cc2)CC1	5.38% (inactive)	
c1cc(-c2nn[nH]n2)ccc1CN1CCCCC1	-12.7% (inactive)	
O=C(Oc1ccc(-c2nc(-c3ccccn3)no2)cc1)c1ccccc1		7.31 µM (active)
CCOc1ccc(NC(=O)Nc2ccc(N(C)C(C)=O)cc2)cc1	9.89% (inactive)	
CCOC(=O)c1ccc(NC(=O)C2CC(=O)NC(=Nc3ccc(C)c(C)c3)S2)cc1 (configuration not stated)	0% (inactive)	
COc1cc(OC)c(S(=O)(=O)Nc2ccccc2C(=O)O)cc1S(=O)(=O)Nc1ccccc1C(=O)O	0% (inactive)	
CC1(C(=O)NS(=O)(=O)c2ccc3ccccc3c2)CCN1C(=O)C1(c2ccc(Cl)cc2)CCC1 (configuration not stated)	9.41% (inactive)	
Cc1cc([N+](=O)[O-])ccc1NCc1cccc([N+](=O)[O-])c1	-4.27% (inactive)	
Cc1ccc(OCC(=O)Nc2ccccc2C(=O)NC2CC2)cc1		8.2 µM (active)
O=C(CNC(=O)N1CC(=O)Nc2ccccc21)Nc1ccc(Br)cc1F	10.8% (inactive)	
O=C(Nc1ccccc1C(=O)N1CCCCCC1)c1ccccc1Cl	-6.29% (inactive)	
Fc1ccc(CSc2nnc(-c3cc4c(s3)-c3ccccc3CC4)o2)cc1		20.6 µM (active)

Reference: PubChem BioAssay AID1347076 (National Center for Advancing Translational Sciences (NCATS), 2019)
